Measured values from PubChem BioAssay AID1159580 (chemical genetic matrix, 2015).
Several values for one entry are separate records, joined by “and”; a condition that tells them apart may be missing. Identical values can stand only once. The campaign covered roughly 5,500 compounds. About 2,000 (36%) were called active. Inconclusive results (about 18%) are left out. Cut-off read from the data, not from the text of the source: active = normalized growth mostly below about 0.91 (no sharp cut-off); inconclusive = no clear call, values can overlap the other calls; inactive = mostly above about 0.92. Some of the results follow.

Assay: chemical genetic growth profiling, strain panel (AID 1159580);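 note: tested at 20 µM; growth read once vehicle control cultures reached saturation at 30 °C; 1 = growth at the plate median or of vehicle wells; lower values mean less growth of the strain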
Details: S. cerevisiae deletion strains, growth OD

Measured: normalized growth

NC(N)=NC(=O)c1nc(Cl)c(N)nc1N
inactive: locus YAL013W, strain DEP1, active compounds read low 0.935 | locus YAL021C, strain ccr4, active compounds read low 0.977 | locus YAL026C, strain drs2, active compounds read low 1.01 | locus YAL030W, strain snc1, active compounds read low 1.01 | locus YAL040C, strain CLN3, active compounds read low 1 | locus YBL061C, strain skt5, active compounds read low 1.04 | locus YBR009C, strain hhf1, active compounds read low 1.01 | locus YBR021W, strain FUR4, active compounds read low 0.86 | locus YBR023C, strain chs3, active compounds read low 1.04 | locus YBR171W, strain sec66, active compounds read low 1.02 | locus YBR229C, strain ROT2, active compounds read low 1 | locus YBR231C, strain swc5, active compounds read low 1.02 | locus YBR279W, strain paf1, active compounds read low 1.01 | locus YCL011C, strain gbp2, active compounds read low 0.998 | locus YCL016C, strain dcc1, active compounds read low 0.997 | locus YCL029C, strain bik1, active compounds read low 1.02 | locus YCL061C, strain MRC1 (second series), active compounds read low 0.995 | locus YCL061C, strain MRC1, active compounds read low 1.03 | locus YCL069W, strain vba3, active compounds read low 1.02 | locus YCR088W, strain abp1, active compounds read low 1.03 | locus YDL005C, strain med2, active compounds read low 1.02 | locus YDL035C, strain GPR1, active compounds read low 0.983 | locus YDL040C, strain nat1, active compounds read low 1.02 | locus YDL074C, strain BRE1, active compounds read low 0.975 | locus YDL101C, strain DUN1, active compounds read low 1.03 | locus YDL185W, strain tfp1, active compounds read low 1.03 | locus YDL192W, strain arf1, active compounds read low 1.02 | locus YDR001C, strain nth1, active compounds read low 1.04 | locus YDR069C, strain doa4, active compounds read low 1.04 | locus YDR101C, strain arx1, active compounds read low 1.01 | locus YDR137W, strain rgp1, active compounds read low 1.02 | locus YDR159W, strain sac3, active compounds read low 1 | locus YDR162C, strain NBP2, active compounds read low 1.02 | locus YDR195W, strain ref2 1.04 | locus YDR297W, strain sur2, active compounds read low 1.02 | locus YDR318W, strain mcm21, active compounds read low 1.02 | locus YDR334W, strain swr1, active compounds read low 1.01 | locus YDR335W, strain msn5, active compounds read low 1.01 | locus YDR388W, active compounds read low 1.01 | locus YDR392W, strain spt3, active compounds read low 0.988 | locus YDR502C, strain sam2, active compounds read low 1.02 | locus YEL003W, strain gim4, active compounds read low 1.02 | locus YEL037C, strain rad23, active compounds read low 1.02 | locus YEL061C, strain CIN8 (second series), active compounds read low 1.03 | locus YEL061C, strain CIN8, active compounds read low 1 | locus YER002W, strain NOP16, active compounds read low 1 | locus YER015W, strain faa2, active compounds read low 1.03 | locus YER016W, strain bim1, active compounds read low 1.02 | locus YER110C, active compounds read low 1.02 | locus YER111C, strain swi4, active compounds read low 1.03 | locus YER155C, strain BEM2 (second series), active compounds read low 1.05 | locus YER155C, strain BEM2, active compounds read low 1.01 | locus YER167W, strain BCK2, active compounds read low 1 | locus YFR010W, strain ubp6, active compounds read low 1.01 | locus YGL078C, strain dbp3, active compounds read low 1.01 | locus YGL086W, strain mad1, active compounds read low 1.01 | locus YGL167C, strain pmr1, active compounds read low 1.04 | locus YGL173C, strain kem1, active compounds read low 1.04 | locus YGL227W, strain vid30, active compounds read low 1.03 | locus YGL240W, strain doc1, active compounds read low 1.05 | locus YGL248W, strain PDE1, active compounds read low 1.01 | locus YGL253W, strain hxk2, active compounds read low 1 | locus YGR135W, strain pre9, active compounds read low 0.987 | locus YGR229C, strain SMI1, active compounds read low 0.994 | locus YGR252W, strain gcn5, active compounds read low 0.896 | locus YHR013C, strain ard1, active compounds read low 0.998 | locus YHR027C, strain rpn1, active compounds read low 1.02 | locus YHR030C, strain SLT2, active compounds read low 1.01 and 1 | locus YHR079C, strain IRE1 (second series), active compounds read low 1.01 | locus YHR079C, strain IRE1, active compounds read low 1 | locus YHR094C, strain hxt1, active compounds read low 1.01 | locus YHR129C, strain ARP1, active compounds read low 1.02 | locus YHR142W, strain chs7, active compounds read low 1.02 | locus YHR200W, strain rpn10, active compounds read low 1.02 | locus YIL066C, strain RNR3, active compounds read low 1.02 | locus YIL073C, strain SPO22, active compounds read low 1 | locus YIL125W, strain kgd1, active compounds read low 1.01 | locus YIR030C, strain dcg1, active compounds read low 1.02 | locus YJL092W, strain hpr5, active compounds read low 1.01 | locus YJL095W, strain BCK1 (second series), active compounds read low 1.03 | locus YJL095W, strain BCK1, active compounds read low 0.962 and 1.01 | locus YJL115W, strain asf1, active compounds read low 1.02 | locus YJL129C, strain trk1, active compounds read low 1.04 | locus YJL134W, strain LCB3, active compounds read low 1 | locus YJL154C, strain vps35, active compounds read low 1.01 | locus YJL164C, strain tpk1, active compounds read low 0.995 | locus YJL166W, strain qcr8, active compounds read low 1.04 | locus YJL168C, strain set2, active compounds read low 1.02 | locus YJL187C, strain SWE1 (second series), active compounds read low 1.01 | locus YJL187C, strain SWE1, active compounds read low 1.02 | locus YJR043C, strain POL32, active compounds read low 1.02 | locus YJR066W, strain TOR1, active compounds read low 0.959 | locus YJR075W, strain HOC1, active compounds read low 1.02
